Screens deposited in PubChem BioAssay by several laboratories.
In the library only some 2.8% were active in any assay of this set; here they are far more common.
TWEAK Fn14 block = inhibitors of TWEAK-Fn14 interaction signaling. hit rate 2% among 360,000. inhibition, % at 10 µM. TWEAK-stimulated Fn14 reporter cells, luciferase luminescence, 8 h; in the data active means inhibition above about 50%
PAX8 reporter = inhibitors of PAX8 transcriptional activity in RMG-I cells | inhibition, % at 12.6 µM | RMG-I TPO-luciferase reporter, SteadyGlo, 24 h | hit rate 1.2% among 360,000;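 active means mean replicate inhibition at least 60% with every replicate also reaching 60%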;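 further: luciferase light reporting Pax8 driven TPO promoter activity; plate controls were median of neutral control wells for no effect and mitoxantrone controls for full effect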
EWS-Fli inh = EWS/Fli transcriptional activity inhibition; inhibition, % at 12.6 µM; A673 NR0B1-luciferase reporter, viability-normalised; hit rate 0.67% among 350,000;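 active means mean inhibition of at least 50% after viability correction, with every replicate also passing that limit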;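 further: firefly luciferase signal divided by Alamar Blue viability fluorescence both relative to DMSO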
TROY NFkB inh = TROY signaling inhibition; Q293 LMP1-TROYcd NF-kB luciferase reporter, 4 h; inhibition, % at 10 µM; hit rate 0.98% among 360,000; AID 1347056;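 active means compounds whose plate-normalised and pattern-corrected inhibition of the luciferase reporter signal at the single screening dose is 50% or more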
LGR2 antag = blocks bursicon-induced cAMP signaling via Drosophila LGR2. HEK293 LGR2, CRE-luciferase, bursicon-stimulated, 4 h. inhibition, % at 9.99 µM. hit rate 0.35% among 380,000. AID 720647;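 active means drop in luminescence signal, shown as inhibition above about 50% in the replicate tests, limit read from the data, passing the limit was not always enough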;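 further: agonist challenge used bursicon conditioned medium at about half maximal strength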
* hit, by the source's call.

For CC1(NC(=O)CC(c2ccccc2)(c2ccccc2)c2ccccc2)CCN(CCCc2ccccc2)C1=O (stereo unspecified) the results were TWEAK Fn14 block 36, PAX8 reporter 66*, EWS-Fli inh 5, TROY NFkB inh 19 and LGR2 antag 33.
For O=C1c2cccc(NCCNCCO)c2C(=O)c2cccc(NCCNCCO)c21 the results were TWEAK Fn14 block 17, PAX8 reporter 10, EWS-Fli inh 59*, TROY NFkB inh -6 and LGR2 antag 92*.
For COC(=O)c1ccc(-n2ccnc2)cc1 the results were TWEAK Fn14 block -2, PAX8 reporter -11, EWS-Fli inh -48, TROY NFkB inh 20 and LGR2 antag 5.
`Cc1c(C(=O)Nc2ccc(F)c(F)c2)oc2ccc(S(=O)(=O)N3CCCCC3)cc12` gave TWEAK Fn14 block 81*, EWS-Fli inh 17, TROY NFkB inh 50 and LGR2 antag 13.
`C[C@@H]1CCCCO[C@@H](CN(C)Cc2ccc(Cl)c(Cl)c2)[C@H](C)CN([C@H](C)CO)C(=O)c2cc(NC(=O)Nc3ccccc3)ccc2O1` gave PAX8 reporter 90*, EWS-Fli inh 5 and LGR2 antag 20.
For COc1ccc2c3c(n(C)c2c1)[C@H](CO)N(Cc1ccccc1F)CC31CCN(C(=O)C2CCC2)CC1 the results were EWS-Fli inh 6 and LGR2 antag 11.
Screening CCS(=O)(=O)N1CC(=O)N2[C@@H](CO)[C@@H](c3ccc(C#CC4CCCCC4)cc3)[C@@H]2C1 returned EWS-Fli inh -7 and LGR2 antag 17.
For C[C@@H]1CN([C@H](C)CO)C(=O)c2cc(C#CC3(O)CCCC3)cnc2O[C@H]1CN(C)C(=O)Cc1ccncc1 the results were EWS-Fli inh 2 and LGR2 antag -8.
Screening O=c1cc(-c2ccc(O)c(O)c2)oc2ccc3ccccc3c12 returned TWEAK Fn14 block 92*, PAX8 reporter -20, EWS-Fli inh 62*, TROY NFkB inh 78* and LGR2 antag -29.
Screening O=C(/C=C/c1ccccn1)c1cc(Cl)cc(Cl)c1O returned TWEAK Fn14 block 34, PAX8 reporter 63*, EWS-Fli inh 1, TROY NFkB inh -14 and LGR2 antag 5.
For COc1ccc2c3c([nH]c2c1)[C@H](CO)NCC31CN(C(=O)C2CC2)C1 the results were EWS-Fli inh -12 and LGR2 antag -9.
FC(F)(F)c1cccc(-c2nc3nc(Cl)c(Cl)nc3[nH]2)c1 was read as TWEAK Fn14 block 64*, TROY NFkB inh 34 and LGR2 antag 16.
`Oc1cc(-c2ccncc2)cc2cccnc12` gave TWEAK Fn14 block 60*, PAX8 reporter 6, EWS-Fli inh 13, TROY NFkB inh 5 and LGR2 antag 36.
`CC(C)(C)C(=O)/C(=C/c1ccncc1)n1cncn1` gave TWEAK Fn14 block 83*, PAX8 reporter 70*, EWS-Fli inh 41, TROY NFkB inh 51* and LGR2 antag 79*.
Screening C[C@@H]1CCCCO[C@@H](CN(C)Cc2ccc(C(F)(F)F)cc2)[C@H](C)CN([C@H](C)CO)C(=O)c2cc(NC(=O)Nc3ccc(C(F)(F)F)cc3)ccc2O1 returned PAX8 reporter 69*, EWS-Fli inh 0 and LGR2 antag 4.
Screening CCOC(=O)/C(C#N)=C\c1cccnc1 returned TWEAK Fn14 block -1, PAX8 reporter 4, EWS-Fli inh -1, TROY NFkB inh -6 and LGR2 antag 1.
CN1CCN(C(=O)Nc2cccc3ccccc23)CC1 was read as TWEAK Fn14 block 32, EWS-Fli inh 3, TROY NFkB inh 30 and LGR2 antag 2.
`C[C@H]1CN([C@@H](C)CO)C(=O)c2ccccc2-c2ccccc2CO[C@@H]1CN(C)C(=O)[C@@H](Cc1ccccc1)N(C)C` gave PAX8 reporter 13, EWS-Fli inh -2 and LGR2 antag -1.
Screening C[C@@H]1CN([C@@H](C)CO)C(=O)c2cc(NS(=O)(=O)c3ccc(Cl)cc3)ccc2O[C@@H](C)CCCCO[C@@H]1CN(C)Cc1ccncc1 returned PAX8 reporter 2, EWS-Fli inh -7 and LGR2 antag -6.
`C[C@]12c3[nH]c4ccc(Cl)cc4c3CCN1C(=O)[C@@H](CC(=O)NCC13CC4CC(CC(C4)C1)C3)C[C@@H]2C(=O)N1CCOCC1` gave TWEAK Fn14 block 42, PAX8 reporter 41, EWS-Fli inh 15, TROY NFkB inh 39 and LGR2 antag -2.
Screening O=C(Nc1cccc(Cl)c1)c1ccc(F)c(S(=O)(=O)N2CCN(c3ccccn3)CC2)c1 returned TWEAK Fn14 block 59*, TROY NFkB inh 33 and LGR2 antag 16.
`Oc1c(N=NC(=S)Nc2ccccc2F)c2ccccc2n1Cc1ccccc1Cl` gave TWEAK Fn14 block -6, PAX8 reporter 23, EWS-Fli inh 44, TROY NFkB inh 17 and LGR2 antag -10.
Cc1c(Cl)cccc1NC(=S)N=Nc1c(O)n(CN2CCOCC2)c2ccccc12 was read as TWEAK Fn14 block 105* and TROY NFkB inh 33.
Cc1ccc(NC(=S)N=Nc2c(O)[nH]c3ccccc23)cc1 was read as TWEAK Fn14 block 29, PAX8 reporter 11, EWS-Fli inh 29, TROY NFkB inh -30 and LGR2 antag 1.
O=C(C[C@@H]1CC[C@H](NC(=O)c2ccccc2)[C@@H](CO)O1)NCCc1ccncc1 was read as EWS-Fli inh -7 and LGR2 antag -6.
For C[C@@H]1CN([C@@H](C)CO)C(=O)c2cc(-c3cccc(C#N)c3)cnc2O[C@@H]1CN(C)Cc1cccnc1 the results were PAX8 reporter 11, EWS-Fli inh -2 and LGR2 antag -3.
`Cc1onc(-c2ccccc2Cl)c1C(=O)N1CCN(C=O)CC1` gave TWEAK Fn14 block 10, PAX8 reporter 4, TROY NFkB inh 20 and LGR2 antag 7.
`Cc1ccc(C(=O)N/N=C/c2ccc([N+](=O)[O-])s2)cc1` gave TWEAK Fn14 block 95* and TROY NFkB inh 42.
Screening CN(C)C(=O)CSc1cccc2cccnc12 returned TWEAK Fn14 block 96* and TROY NFkB inh 6.
Screening CC(SCc1cn2cc(Cl)ccc2n1)C(=O)O (stereo unspecified) returned TWEAK Fn14 block 76*.
